Assay results taken from PubChem BioAssay.
Calls of active or inactive are those of the source. Unless noted, no rule for the calls is given here.

Columns and labels:
[1] = A549 cell viability effects, profiling panel, calcein-AM fluorescence, 48 h, basal (AID 1162); details: higher = more signal; also: test concentration not given here
[2] = adipocyte viability effects, profiling panel, cell-based, 3T3-L1 adipocytes, calcein-AM fluorescence, 48 h, basal (AID 1163); details: 3T3-L1 adipocytes viability, higher = more signal; also: test concentration not given here
[3] = HepG2 cell viability effects, profiling panel, calcein-AM fluorescence, 48 h, basal (AID 1164); details: higher = more signal; also: test concentration not given here
[4] = MM1S cell viability effects, profiling panel, calcein-AM fluorescence, 48 h, basal (AID 1165); details: higher = more signal;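 also: viability of MM1S multiple myeloma cells under basal unstimulated conditions; test concentration not given here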
[5] = basal RPMI8226 viability, no added stimulus, profiling panel, cell-based, calcein-AM fluorescence, 48 h, PK04 Diversity Set (AID 1166); details: RPMI8226 myeloma viability, higher = more signal;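 also: cells grown under basal conditions without added stimulus; test concentration not given here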
[6] = basal HepG2 mitochondrial membrane potential changes, profiling panel, cell-based, JC-1 fluorescence, 24 h, 100 nL compound (AID 1167); details: higher = more signal; also: test concentration not given here
[7] = basal 3T3-L1 adipocyte mitochondrial potential changes, profiling panel, cell-based, JC-1 fluorescence, 3T3-L1 adipocytes, 24 h, 100 nL compound (AID 1168); details: JC-1 mitochondrial fluorescence, higher = more signal, called active from +8 up or from −8 down; also: test concentration not given here
[8] = basal RPMI8226 mitochondrial membrane potential changes, profiling panel, cell-based, JC-1 fluorescence, 24 h, 100 nL compound (AID 1169); details: RPMI8226 myeloma, JC-1 mitochondrial potential fluorescence, higher = more signal; also: test concentration not given here
[9] = basal MM1S mitochondrial membrane potential changes, profiling panel, cell-based, JC-1 fluorescence, 24 h, 100 nL compound (AID 1170); details: higher = more signal; also: test concentration not given here
[10] = A549 lung cancer cell viability effects, profiling panel, resazurin fluorescence, 24 h, PK04 Diversity Set (AID 1171); details: higher = more signal, called active from +8 up or from −8 down; also: test concentration not given here
[11] = HepG2 liver cancer cell viability effects, profiling panel, resazurin fluorescence, 24 h, PK04 Diversity Set (AID 1172); details: higher = more signal; also: test concentration not given here
[12] = basal S. cerevisiae growth modulation, no modifier, primary screen, OD600, strain BY4716, 24 h, basal condition (AID 1173); details: OD600, 24 h, higher = more signal, called active from +8 up or from −8 down
[13] = MM1S myeloma cell viability, profiling panel, resazurin fluorescence, basal, 24 h, PK04 Diversity Set (AID 1174); details: higher = more signal, called active from +8 up or from −8 down;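 also: MM1S multiple myeloma cell line; test concentration not given here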
[14] = molecular target: Dihydroorotate dehydrogenase (quinone), mitochondrial (Plasmodium falciparum (isolate 3D7)) (UniProt Q08210); test: PfDHODH enzyme inhibitors, primary screen, biochemical, C-terminal His tag, absorbance 600 nm (AID 1175); details: DCIP absorbance 600 nm, higher = more signal, called active from +8 up or from −8 down;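 also: recombinant parasite enzyme with a five histidine tag at its C terminus; test concentration not given here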
[15] = P. aeruginosa biofilm formation inhibitors, primary screen, strain PAO1, LB-PBS medium, absorbance 600 nm (AID 1176); also: test concentration not given here; details: P. aeruginosa PAO1 growth/biofilm, A600, 12 h; higher = more signal
[16] = S. cerevisiae RM11-1a growth modifiers, primary screen, strain RM11-1a, OD600, basal, 24 h (AID 1177); details: OD600, 24 h, higher = more signal, called active from +8 up or from −8 down;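 also: cultures grown under basal conditions with no added stressor; test concentration not given here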
[17] = E. coli acrAB mutant growth effects, primary screen, E. coli filamentation inducers, strain DRC39, OD650, 24 h (AID 1178); details: higher = more signal, called active from +8 up or from −8 down;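 also: growth measured as culture turbidity by optical density at 650 nm; test concentration not given here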
[18] = E. coli acrAB mutant growth effects, primary screen, E. coli filamentation inducers, strain DRC39, OD650, 48 h (AID 1179);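 also: screen aims at cell division blockers that make cells filament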; details: E. coli DRC39 delta-acrAB growth, higher = more signal, called active from +8 up or from −8 down
[19] = RPMI8226 myeloma cell viability, profiling panel, resazurin fluorescence, basal, 24 h, PK04 Diversity Set (AID 1180); details: higher = more signal;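 also: RPMI8826 multiple myeloma cell line at 5000 cells per well; test concentration not given here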
[20] = molecular target: E3 ubiquitin-protein ligase XIAP (Homo sapiens) (UniProt P98170); test: XIAP binders, primary screen, biophysical, small-molecule microarray, fluorescence 635 nm (AID 1181); details: small-molecule microarray binding, higher = more signal;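 also: score merges 667 nm emission and signal to noise over triplicate slides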
E3 ubiquitin-protein ligase XIAP (Homo sapiens), sequence (P98170 whole entry, looked up): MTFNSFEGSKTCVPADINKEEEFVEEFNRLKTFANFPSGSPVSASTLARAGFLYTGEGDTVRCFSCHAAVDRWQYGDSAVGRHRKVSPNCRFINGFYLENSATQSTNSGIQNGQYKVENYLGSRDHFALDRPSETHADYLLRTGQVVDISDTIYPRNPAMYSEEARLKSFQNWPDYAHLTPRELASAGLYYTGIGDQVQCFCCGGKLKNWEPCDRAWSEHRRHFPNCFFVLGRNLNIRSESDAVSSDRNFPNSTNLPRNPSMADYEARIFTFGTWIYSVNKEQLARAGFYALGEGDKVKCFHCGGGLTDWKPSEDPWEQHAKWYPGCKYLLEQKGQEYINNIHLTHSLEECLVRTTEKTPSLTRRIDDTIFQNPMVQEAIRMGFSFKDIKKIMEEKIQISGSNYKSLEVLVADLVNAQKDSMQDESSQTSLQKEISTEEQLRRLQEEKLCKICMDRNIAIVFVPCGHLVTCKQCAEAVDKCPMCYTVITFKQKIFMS

Dihydroorotate dehydrogenase (quinone), mitochondrial (Plasmodium falciparum (isolate 3D7)), sequence (Q08210 whole entry, looked up): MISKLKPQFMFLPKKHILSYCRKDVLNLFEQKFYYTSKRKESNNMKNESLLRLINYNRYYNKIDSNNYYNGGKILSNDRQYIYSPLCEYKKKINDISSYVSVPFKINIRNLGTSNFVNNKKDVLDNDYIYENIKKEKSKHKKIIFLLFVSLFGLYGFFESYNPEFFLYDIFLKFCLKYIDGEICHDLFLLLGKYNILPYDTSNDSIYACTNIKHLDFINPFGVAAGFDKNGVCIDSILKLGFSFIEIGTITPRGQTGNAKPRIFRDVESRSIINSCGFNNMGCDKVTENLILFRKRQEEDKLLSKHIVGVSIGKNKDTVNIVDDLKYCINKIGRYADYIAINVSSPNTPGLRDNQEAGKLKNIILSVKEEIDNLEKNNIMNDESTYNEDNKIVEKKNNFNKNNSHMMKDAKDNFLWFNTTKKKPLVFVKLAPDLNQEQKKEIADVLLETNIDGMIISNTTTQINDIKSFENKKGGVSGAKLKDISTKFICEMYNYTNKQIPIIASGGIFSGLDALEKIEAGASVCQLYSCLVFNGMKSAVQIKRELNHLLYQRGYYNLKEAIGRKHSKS

Row | SMILES | z-score [1] | z-score [2] | z-score [3] | z-score [4] | z-score [5] | z-score [6] | z-score [7] | z-score [8] | z-score [9] | z-score [10] | z-score [11] | z-score [12] | z-score [13] | composite z-score [14] | z-score [15] | z-score [16] | z-score [17] | z-score [18] | z-score [19] | composite z-score [20]
1 | COCCOC(=O)N1C(=O)[C@@]2(c3cc(C#CCC(C(=O)OC)C(=O)OC)ccc31)[C@H](c1ccc(OCCO)cc1)N1[C@H](c3ccccc3)[C@H](c3ccccc3)OC(=O)[C@H]1[C@@H]2C(=O)NC[C@H](O)c1ccccc1 | 0.185 | 0.102 | 1.56 | 0.446 | -2.01 | 0.177 | 1.39 (inactive) | -0.749 | -1.61 | 0.0076 (inactive) | 0.11 | 2.19 (inactive) | 0.241 (inactive) | 0.0044 (inactive) | 2.7 (inactive) | 3.3 (inactive) | 0.732 (inactive) | 0.855 (inactive) | -0.957 | 0.19
2 | COC(=O)[C@@]1(Cc2ccccc2)[C@H]2c3cc(C(=O)N(C)C)n(Cc4ccccc4)c3C[C@H]2CN1C(=O)c1ccccc1 | -1.19 | -0.93 | -0.775 | -0.143 | -0.747 | 1.14 | -0.655 (inactive) | 0.599 | -1.06 | -0.407 (inactive) | -0.853 | 2.1 (inactive) | -1.5 (inactive) | -0.252 (inactive) | 0.246 (inactive) | 1.6 (inactive) | -0.656 (inactive) | -0.411 (inactive) | -1.05 | 0.294
3 | COC(=O)[C@@]1(Cc2ccc(F)cc2)[C@H]2c3cc(C(=O)N(C)C)n(CCCNc4ccc(C(F)(F)F)cc4Cl)c3C[C@H]2CN1C(=O)c1ccccc1 | -1.34 | -0.851 | -0.136 | -0.84 | -4.32 | 2.61 | 0.391 (inactive) | -0.777 | -2.12 | -1.85 (inactive) | -0.591 | 1.28 (inactive) | -1.98 (inactive) | -0.0269 (inactive) | 0.439 (inactive) | 0.482 (inactive) | -0.0949 (inactive) | 0.29 (inactive) | -3.88 | 0.143
4 | CCCCCCC#C[Si](O[C@H](c1ccccc1)c1cn([C@H](C)c2ccccc2)nn1)(C(C)C)C(C)C | -0.577 | -1.2 | 0.0417 | 0.227 | 0.0204 | 3.36 | -0.0744 (inactive) | -0.846 | -1.19 | 2.74 (inactive) | 1.94 | 0.243 (inactive) | 2.59 (inactive) | -0.204 (inactive) | -0.443 (inactive) | 0.53 (inactive) | -0.0375 (inactive) | 0.622 (inactive) | 3.6 | -0.359
5 | CC(C)(C)OC(=O)CC[C@@]1(C(N)=O)N=C(c2ccc(OCCCO)cc2)O[C@@H]1c1ccccc1N=[N+]=[N-] | 1.37 | 0.337 | 2.25 | 1.46 | 0.415 | 0.221 | 0.951 (inactive) | -0.892 | -0.706 | -0.763 (inactive) | 0.55 | -0.231 (inactive) | -0.134 (inactive) | 0.974 (inactive) | -0.18 (inactive) | 0.045 (inactive) | 0.397 (inactive) | 0.529 (inactive) | 0.288 | 0.0908
6 | CCCNC(=O)[C@@]1(C)c2ccccc2C(=O)N(Cc2ccc(OC(F)(F)F)cc2)[C@H]1c1ccc(CO)cc1 | 0.951 | -0.105 | 1.28 | 0.328 | -0.0542 | 3.34 | 0.45 (inactive) | -0.244 | -0.949 | -0.658 (inactive) | -0.0818 | -0.0169 (inactive) | -0.0521 (inactive) | 0.263 (inactive) | 0.251 (inactive) | -0.277 (inactive) | 0.484 (inactive) | 1.28 (inactive) | 0.325 | -0.0599
7 | CCOC(=O)C=Cc1cccc(OC)c1O | -0.364 | 0.532 | -0.834 | 0.408 | -1.61 | -0.94 | 0.151 (inactive) | -0.149 | -1.25 | -0.787 (inactive) | -0.537 | -6.47 (inactive) | -0.649 (inactive) | -1.15 (inactive) | -2.06 (inactive) | -1.34 (inactive) | -0.597 (inactive) | -1.03 (inactive) | -1.07 | 0.0036
8 | O=[N+]([O-])c1ccc(C[n+]2ccc(CCCO)cc2)o1 | -0.38 | 1.01 | -0.405 | -0.41 | -2.35 | -1.07 | -0.266 (inactive) | -0.614 | 0.5 | -0.77 (inactive) | -1.32 | -7.77 (inactive) | -1.27 (inactive) | 0.403 (inactive) | 0.0214 (inactive) | 0.379 (inactive) | -1.4 (inactive) | -0.841 (inactive) | -0.211 | 0.905
